Source: PubChem BioAssay (Tox21)
Records with an inconclusive call do not appear. A call without a number means that no potency is given here. Unmarked numbers belong to inactive results. Activity calls are given as the source filed them. Calls come from the whole dose curve; as a rule, active = well fitted cell-killing curve with a large enough effect in the repeat runs; inconclusive = weak or mixed curves, or effect the other way; inactive = flat fitted curve, though single readings scatter.

Test: qHTS RealTime-Glo MT Cell Viability Assay in HEK293 cells - 8 hour (AID 1224887); note: nearly all actives have a fitted effect of over 50% in size; for activity change, negative = cytotoxicity: top concentration of the series differs between compounds
Details: RealTime-Glo luminescence; series mostly up to 76.8 µM
From the text: U.S. Tox21 Program National Center for Advancing Translational Sciences [NCATS] NIH Chemical Genomics Center [NCGC] U.S. Environmental Protection Agency [EPA] National Institutes of Environmental Health Sciences [NIEHS] National Toxicology Program [NTP] U.S. Food and Drug Administration [FDA] Tox21 Assay Overview: Measure of cell viability is critical in the cell-base assay. Analysis of cell viability is necessary for the characterization of cell responses to cytotoxic drugs and environmental stress. A RealTime-Glo MT Cell Viability Assay to monitor cell viability in real time of continues cell culture during 40 hours of compound treatment was used to screen Tox21 10K library compounds in Hek293 cells. The RealTime-Glo MT Cell Viability Assay is a nonlytic, homogeneous, bioluminescent method to measure cell viability in real time using a simple, plate-based method. The assay involves adding NanoLuc luciferase and a cell-permeant prosubstrate to cells in culture. Viable cells reduce the proprietary prosubstrate to generate a substrate for NanoLuc luciferase. This substrate diffuses from cells into the surrounding culture medium, where it is rapidly used by the NanoLuc Enzyme to produce a luminescent signal. The signal correlates with the number of viable cells, making the assay well suited for cytotoxicity studies.
Tox21 Assay Protocol Summary: The mixture of Hek293 cell suspension and reagents were dispensed at 600cells/6 ul/well in 1536-well tissue culture treated black solid bottom plates using a Multidrop dispenser. After the assay plates were incubated at a 37 C/5% CO2 incubator for 5 hours, 23 nL of compounds dissolved in DMSO, positive and negative controls was transferred to the assay plate by a pintool work station. The plates were incubated at 37 C for 40 hours. The luminescence intensity were measured at 0h, 8h, 16h, 24h, 32h and 40h time points using ViewLux plate reader during compound treatment.
Potency is the fitted concentration of half-maximal effect.

Row | SMILES | Potency | activity change, negative = cytotoxicity
1 | Cc1ccsc1C(=CCCN1CCC[C@@H](C(=O)O)C1)c1sccc1C | inactive | –
2 | CCN1CC(CCN2CCOCC2)C(c2ccccc2)(c2ccccc2)C1=O (stereo not given) | inactive | –
3 | CC1=C2[C@H](/C=C(\C)C(=O)O)CC[C@@H](C)[C@H]2CC1 | 25.5 µM (active) | –
4 | OCc1ccccc1O | inactive | –
5 | CCC/C=C/CO | inactive | –
6 | CN(C)C(=O)NC1(c2ccccc2)CCN(CCC[C@]2(c3ccc(Cl)c(Cl)c3)CCCN(C(=O)c3ccccc3)C2)CC1 | – | -28.2% [at 15.8 µM]
7 | COC(=O)c1ccc(OC)cc1 | inactive | –
8 | CN1CCN(c2c(F)cc3c(=O)c(C(=O)O)cn(CCF)c3c2F)CC1 | inactive | –
9 | O=C(CC(=O)C(F)(F)F)c1ccccc1 | inactive | –
10 | COc1cc(C)ccc1C(C)C | inactive | –
11 | CCCC1CCC(=O)O1 (stereo not given) | inactive | –
12 | CCCCCCCCc1ccc(S(=O)(=O)O)cc1 | inactive | –
13 | CC(C)C(=O)OC/C=C/c1ccccc1 | inactive | –
14 | CN1[C@@H]2CC[C@H]1CC(OC(=O)c1c[nH]c3ccccc13)C2 (stereo not given in full) | inactive | –
15 | COc1nc(C)nc(NC(=O)NS(=O)(=O)c2ccccc2OCCCl)n1 | inactive | –
16 | CC(C)(CO)[C@@H](O)C(=O)NCCC(=O)O | inactive | –
17 | Cc1cn([C@@H]2O[C@H](CO)[C@@H](O)[C@@H]2F)c(=O)[nH]c1=O | inactive | –
18 | Cn1cnc2c(F)c(Nc3ccc(Br)cc3Cl)c(C(=O)NOCCO)cc21 | inactive | –
19 | CN(CC1(C)CCCO1)S(=O)(=O)c1ccc(Cl)c(S(N)(=O)=O)c1 (stereo not given) | inactive | –
20 | CCC1(C)NC(=O)NC1=O (stereo not given) | inactive | –

Row | SMILES | Potency | activity change, negative = cytotoxicity
21 | CCCC(CCC)(C(=O)OCC)C(=O)OCC | inactive | –
22 | CCCCNCCCC | inactive | –
23 | CO[C@@]1(NC(=O)CSCC#N)C(=O)N2C(C(=O)O)=C(CSc3nnnn3C)CS[C@@H]21 | inactive | –
24 | CCN(CC)CCOc1ccc(Cc2ccccc2)cc1 | inactive | –
25 | CC(C)c1ccccc1 | inactive | –
26 | FC(F)(F)C(Cl)(Cl)Cl | inactive | –
27 | Cc1c(-c2ccccc2)oc2c(C(=O)OCCN3CCCCC3)cccc2c1=O | 19 µM (active) | –
28 | CN1CCN(N)CC1 | inactive | –
29 | CC(=O)Nc1ccc(C)c(Cl)c1 | inactive | –
30 | C[C@@H](N)C(=O)O | inactive | –
31 | COc1ccc(S(=O)(=O)Nc2nnc(CC(C)C)s2)cc1 | inactive | –
32 | Cc1ccc(C=O)s1 | inactive | –
33 | C[C@]12C(=O)OC(=O)[C@H]1[C@H]1C=C[C@@H]2C1 | inactive | –
34 | C1CCOC1 | inactive | –
35 | O=C(O)c1cccc(Cl)c1Cl | inactive | –
36 | CCCCC1CCC(=O)O1 (stereo not given) | inactive | –
37 | OCC(CBr)(CBr)CBr | inactive | –
38 | CCN(CC)C(=O)N(CC)CC | inactive | –
39 | Clc1cccc(-c2cc(Cl)cc(Cl)c2)c1 | inactive | –
40 | Oc1ccccc1C=NCc1ccccc1 | inactive | –
